Growth inhibition and condensed nuclei data for 15 compounds are collected here from PubChem BioAssay AID771 (SRMLSC, 2007).

This assay is described as follows: HT29 colon tumor cell growth inhibition, primary screen, imaging, high content imaging, 48 h, CellTiter-Glo (AID 771).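 On condensed nuclei: condensed means Hoechst nuclear area under control median minus 1.5 SD.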 The conditions noted are these: HCS imaging cell count, at 10 µM, stronger effect = higher value; for condensed nuclei: measured here: percent cells with condensed nuclei.
[1] abbreviates: measured here: ATP CellTiter-Glo viability inhibition.

Out of some 3,300 compounds screened, about 55 (2%) were called active.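 How the source made its calls: active means growth inhibition above 90%, meaning viable cell count by imaging cut by more than 90% versus vehicle controls; inactive means growth inhibition below 90%.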 The sample as a whole holds a higher share of actives than the screen did.

As to `Cc1c2ccncc2c(C)c2c1[nH]c1ccccc12`, the growth inhibition is 97% (active) and the condensed nuclei was found to be 22.4%.

Consider `c1ccc2c(c1)[nH]c1cnccc12`, for which the growth inhibition is -8.76% (inactive) and the condensed nuclei is 2.05%.

As to `CC1(C)CC(=O)C(C=NCCN2CCN(C(=O)Cc3ccc(F)cc3)CC2)=C(O)C1`, the growth inhibition was 44.1% (inactive) and the condensed nuclei was determined as 1.29%. Besides, the growth inhibition under setting [1] is 0.25%.

`CC1(c2ccccc2)NCCN2C(=O)CSC21` (stereo not given): the growth inhibition was -10.3% (inactive) and the condensed nuclei came out at 1.47%. In addition, under setting [1], the growth inhibition was -1.15%.

Regarding `CCOC(=O)[C@@]1(C#N)[C@@H]2C=CC(C(N)=O)=CN2[C@@H](C(N)=O)[C@@H]1c1cccc(Cl)c1`, the growth inhibition was 1.36% (inactive) and the condensed nuclei was 1.63%. Besides, under setting [1], the growth inhibition was -5.1%.

As for `Nc1c(C(=O)NCc2ccco2)c2nc3ccccc3nc2n1Cc1ccc(F)cc1`, the growth inhibition is 34.1% (inactive) and the condensed nuclei was 1.57%. In addition, the growth inhibition under setting [1] was 32.2%.

Turning to `O=C(Nc1ccncc1)c1c(O)c2ccccc2n(Cc2ccccc2)c1=O`, the growth inhibition was -29.4% (inactive) and the condensed nuclei is 1.56%. Further, the growth inhibition under setting [1] came out at -27.2%.

Turning to `CC[C@@H](CO)NC(=O)[C@@H]1C=C2c3cccc4c3c(cn4C)C[C@H]2N(C)C1`, the growth inhibition was 12.4% (inactive) and the condensed nuclei was 0.97%.

Turning to `Nc1c(C(=O)NCc2ccco2)c2nc3ccccc3nc2n1CCN1CCCCC1`, the growth inhibition is 96.7% (active) and the condensed nuclei turned out to be 15.6%. In addition, the growth inhibition under setting [1] was determined as 86.4%.

Take `CCOc1ccc(-n2c(O)c(C=NCCN3CCNCC3)c(=O)[nH]c2=O)cc1`: the growth inhibition was 46.2% (inactive) and the condensed nuclei came out at 2.45%. Further, the growth inhibition under setting [1] is -8.84%.

For `COc1ccccc1-n1c(O)c(C=NCCCn2ccnc2)c(=O)[nH]c1=O`, the growth inhibition is -20.9% (inactive) and the condensed nuclei was 3.63%. The growth inhibition under setting [1] was 8.58%.

With `CN1C[C@H](CNC(=O)OCc2ccccc2)C[C@@H]2c3cccc4c3c(cn4C)C[C@H]21`, the growth inhibition was 93.2% (active) and the condensed nuclei worked out at 18.1%.

Turning to `CC(C)[C@@]1(NC(=O)[C@@H]2C[C@@H]3c4cccc5[nH]cc(c45)C[C@H]3N(C)C2)O[C@@]2(O)[C@@H]3CCCN3C(=O)[C@H](Cc3ccccc3)N2C1=O`, the growth inhibition was 88.7% (inactive) and the condensed nuclei worked out at 10.3%.

In the case of `Cc1ccc(C)c(C2(O)CC(C)N(C)CC2C)c1` (stereo not given), the growth inhibition is -0.27% (inactive) and the condensed nuclei is 2.34%. Also, the growth inhibition under setting [1] is 1.07%.

In the case of `COCCOC(=O)c1c(N)n(Cc2ccco2)c2nc3ccccc3nc12`, the growth inhibition was -45.9% (inactive) and the condensed nuclei turned out to be 3.74%. In addition, the growth inhibition under setting [1] is -19.7%.
